# Results as given in PubChem BioAssay (NCATS).
# Records with an inconclusive call do not appear. Entries that show only a call come without a potency. Values without a mark were called inactive. The source made the active and inactive calls. Calls come from the whole dose curve; as a rule, active = well fitted inhibition curve with a large enough effect; inconclusive = small, poorly fitted or top-dose-only effect; inactive = flat fitted curve, though single readings scatter.
# Columns and labels:
# [1] = target: Ubiquitin carboxyl-terminal hydrolase 1 (Homo sapiens) (UniProt O94782); test: Inhibitors of USP1/UAF1: Pilot qHTS (AID 504865);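 note: rhodamine fluorescence freed from ubiquitin-rhodamine substrate followed over time; top concentration of the series differs between compounds; nearly all actives have a fitted effect of over 35% in size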
# Summary of the method: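 Enzyme-free wells gave the negative control, while test wells held 1nM USP1/UAF1 preincubated with compound for 15 min at room temperature. Ub-Rho at 150nM final started the reaction, and fluorescence at 480/540 nm was recorded kinetically.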
# AA1029 = test: qHTS profiling for inhibitors of Plasmodium falciparum proliferation (AID 504749); note: nearly all actives have a fitted effect of over 60% in size; note: potency is the fitted concentration of half-maximal effect; conditions: P. falciparum in erythrocytes, SYBR Green DNA, 72 h; series mostly up to 28.7 µM
# Summary of the method: (§1)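 Quantitative HTS: compounds pinned into medium, infected erythrocytes added (0.3% parasitemia, 2.5% hematocrit), 72 h culture at 37 C under 5% CO2. Saponin/Triton lysis with SYBR Green I, overnight RT, then fluorescence read.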
# AS120 = test: as above; conditions: P. falciparum in erythrocytes, SYBR Green DNA, 72 h; series mostly up to 28.7 µM
# Summary of the method: as §1
# ATS189 = test: as above; conditions: P. falciparum in erythrocytes, SYBR Green DNA, 72 h; series mostly up to 28.7 µM
# Summary of the method: as §1
# CP297 = test: as above; conditions: P. falciparum in erythrocytes, SYBR Green DNA, 72 h; series mostly up to 28.7 µM
# Summary of the method: as §1
# CP335 = test: as above; conditions: P. falciparum in erythrocytes, SYBR Green DNA, 72 h; series mostly up to 28.7 µM
# Summary of the method: as §1
# PAD = test: as above; conditions: P. falciparum in erythrocytes, SYBR Green DNA, 72 h; series mostly up to 28.7 µM
# Summary of the method: as §1
# [2] = as above; conditions: P. falciparum in erythrocytes, SYBR Green DNA, 72 h; for activity, negative = inhibition: at 28.7 µM (top of the series)
# Summary of the method: as §1
# CP256 = test: as above; conditions: P. falciparum in erythrocytes, SYBR Green DNA, 72 h; series mostly up to 28.7 µM
# Summary of the method: as §1
# CP260 = test: as above; conditions: P. falciparum in erythrocytes, SYBR Green DNA, 72 h; series mostly up to 28.7 µM
# Summary of the method: as §1
# GB4 = test: as above; conditions: P. falciparum in erythrocytes, SYBR Green DNA, 72 h; series mostly up to 28.7 µM
# Summary of the method: as §1
# PC15 = test: as above; conditions: P. falciparum in erythrocytes, SYBR Green DNA, 72 h; series mostly up to 28.7 µM
# Summary of the method: as §1
# TAB109 = test: as above; conditions: P. falciparum in erythrocytes, SYBR Green DNA, 72 h; series mostly up to 28.7 µM
# Summary of the method: as §1
# CP185 = test: as above; conditions: P. falciparum in erythrocytes, SYBR Green DNA, 72 h; series mostly up to 28.7 µM
# Summary of the method: as §1
# CP238 = test: as above; conditions: P. falciparum in erythrocytes, SYBR Green DNA, 72 h; series mostly up to 28.7 µM
# Summary of the method: as §1
# CP265 = test: as above; conditions: P. falciparum in erythrocytes, SYBR Green DNA, 72 h; series mostly up to 28.7 µM
# Summary of the method: as §1
# CP291 = test: as above; conditions: P. falciparum in erythrocytes, SYBR Green DNA, 72 h; series mostly up to 28.7 µM
# Summary of the method: as §1
# DFO2036 = test: as above; conditions: P. falciparum in erythrocytes, SYBR Green DNA, 72 h; series mostly up to 28.7 µM
# Summary of the method: as §1
# PC26 = test: as above; conditions: P. falciparum in erythrocytes, SYBR Green DNA, 72 h; series mostly up to 28.7 µM
# Summary of the method: as §1
# SC27B = test: as above; conditions: P. falciparum in erythrocytes, SYBR Green DNA, 72 h; series mostly up to 28.7 µM
# Summary of the method: as §1
# Chain of Ubiquitin carboxyl-terminal hydrolase 1 (Homo sapiens) (O94782 whole entry, looked up): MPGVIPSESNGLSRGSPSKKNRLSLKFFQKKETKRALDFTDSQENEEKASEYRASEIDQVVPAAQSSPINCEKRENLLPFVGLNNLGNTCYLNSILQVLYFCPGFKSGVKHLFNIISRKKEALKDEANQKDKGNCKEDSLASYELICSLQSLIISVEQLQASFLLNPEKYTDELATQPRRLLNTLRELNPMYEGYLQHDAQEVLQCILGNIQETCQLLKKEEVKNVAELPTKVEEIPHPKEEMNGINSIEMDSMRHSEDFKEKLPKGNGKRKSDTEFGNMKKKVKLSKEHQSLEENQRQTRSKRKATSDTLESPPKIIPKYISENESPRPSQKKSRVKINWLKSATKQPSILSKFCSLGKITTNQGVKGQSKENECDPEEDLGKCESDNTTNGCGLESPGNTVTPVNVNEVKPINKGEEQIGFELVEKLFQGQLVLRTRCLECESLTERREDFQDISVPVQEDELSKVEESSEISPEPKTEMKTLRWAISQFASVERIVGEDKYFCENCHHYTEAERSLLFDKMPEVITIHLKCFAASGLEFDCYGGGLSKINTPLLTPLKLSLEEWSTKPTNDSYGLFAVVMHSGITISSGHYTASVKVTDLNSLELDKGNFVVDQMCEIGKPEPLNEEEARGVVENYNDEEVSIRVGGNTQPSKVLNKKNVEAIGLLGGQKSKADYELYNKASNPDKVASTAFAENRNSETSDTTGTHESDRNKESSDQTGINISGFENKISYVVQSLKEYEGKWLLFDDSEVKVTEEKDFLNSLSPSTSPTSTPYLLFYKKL
smiles,measurement,setting,value
COC(=O)C1[C@@H](OC)C(OC(=O)COc2ccc(OC)cc2)C[C@@H]2CN3CCc4c([nH]c5cc(OC)ccc45)[C@H]3C[C@H]12 (some centres not stated),Potency,[1],inactive
same,Potency,AA1029,10 µM (active)
same,Potency,AS120,11.2 µM (active)
same,Potency,ATS189,11.2 µM (active)
same,Potency,CP297,inactive
same,Potency,CP335,12 µM (active)
same,Potency,PAD,11.2 µM (active)
CCC1OC(=O)C[C@H](O)C(C)[C@@H](O[C@@H]2OC(C)C(O)C(N(C)C)C2O)C(CCN2CC(C)CC(C)C2)CC(C)C(=O)/C=C/C(C)=C\[C@@H]1COC1OC(C)C(O)C(OC)C1OC (some centres not stated),Potency,[1],inactive
same,"activity, negative = inhibition",[2]; parasite line A,-29.2%
same,Potency,CP256,8.91 µM (active)
same,Potency,CP260,11.2 µM (active)
same,Potency,CP335,9.53 µM (active)
same,Potency,GB4,7.57 µM (active)
same,Potency,PC15,inactive
same,Potency,TAB109,4.47 µM (active)
CC1=C(/C=C/C(C)=C\C=C\C(C)=C\C=C\C=C(C)\C=C\C=C(C)\C=C\C2=C(C)C[C@@H](O)CC2(C)C)C(C)(C)C[C@H](O)C1,Potency,AA1029,12.6 µM (active)
same,Potency,AS120,12.6 µM (active)
same,Potency,CP185,inactive
same,Potency,CP238,inactive
same,Potency,CP256,inactive
same,Potency,CP260,10 µM (active)
same,Potency,CP265,inactive
same,Potency,CP291,inactive
same,Potency,CP335,15.1 µM (active)
same,Potency,GB4,13.5 µM (active)
same,Potency,PAD,14.1 µM (active)
Cc1cnc(NC(=O)C2C(=O)c3ccccc3S(=O)(=O)N2C)s1 (configuration not stated),"activity, negative = inhibition",[2]; parasite line A,-14.2%
same,Potency,AA1029,inactive
same,Potency,AS120,inactive
same,Potency,ATS189,inactive
same,Potency,CP185,inactive
same,Potency,CP238,inactive
same,Potency,CP256,inactive
same,Potency,CP260,inactive
same,Potency,CP265,inactive
same,Potency,CP291,inactive
same,Potency,CP297,inactive
same,Potency,CP335,inactive
same,Potency,DFO2036,inactive
same,Potency,GB4,inactive
same,Potency,PAD,inactive
same,Potency,PC15,inactive
same,Potency,PC26,inactive
same,Potency,SC27B,inactive
same,Potency,TAB109,inactive
C[C@@H]1CC2[C@@H]3C[C@H](F)C4=CC(=O)C(Cl)=C[C@]4(C)[C@@]3(F)[C@H](O)C[C@]2(C)[C@@]1(O)C(=O)CO (some centres not stated),Potency,ATS189,inactive
same,Potency,CP256,inactive
same,Potency,CP265,inactive
same,Potency,CP291,inactive
same,Potency,CP297,inactive
same,Potency,CP335,inactive
same,Potency,DFO2036,inactive
same,Potency,PC15,inactive
same,Potency,SC27B,inactive
C=C1CC2C3C=C(C)C4=CC(=O)CCC4(C)C3CCC2(C)[C@@]1(OC(C)=O)C(C)=O (some centres not stated),"activity, negative = inhibition",[2]; parasite line B,-26.9%
same,Potency,AS120,inactive
same,Potency,CP185,inactive
same,Potency,CP238,inactive
same,Potency,CP265,inactive
same,Potency,DFO2036,inactive
same,Potency,PC15,inactive
same,Potency,SC27B,inactive
same,Potency,TAB109,inactive
O=C(NC(CO)C(O)c1ccc([N+](=O)[O-])cc1)C(Cl)Cl (configuration not stated),Potency,[1],inactive
same,Potency,CP256,11.2 µM (active)
same,Potency,CP291,3.01 µM (active)
same,Potency,CP335,4.78 µM (active)
same,Potency,PAD,inactive
same,Potency,PC15,inactive
same,Potency,PC26,inactive
same,Potency,SC27B,inactive
CCCCC(=O)OC1CCC2C3CCc4cc(O)ccc4C3CC[C@]12C (some centres not stated),"activity, negative = inhibition",[2]; parasite line A,-29.6%
same,Potency,AA1029,inactive
same,Potency,CP185,inactive
same,Potency,CP238,inactive
same,Potency,CP260,inactive
same,Potency,CP265,inactive
same,Potency,CP291,inactive
same,Potency,DFO2036,inactive
same,Potency,GB4,inactive
same,Potency,PC26,inactive
same,Potency,TAB109,inactive
Nc1nc(Cl)nc2c1ncn2[C@@H]1O[C@H](CO)[C@H](O)C1F (some centres not stated),Potency,[1],inactive
same,"activity, negative = inhibition",[2]; parasite line A,-2.17%
same,Potency,AA1029,inactive
same,Potency,AS120,inactive
same,Potency,ATS189,inactive
same,Potency,CP185,inactive
same,Potency,CP238,inactive
same,Potency,CP256,inactive
same,Potency,CP260,inactive
same,Potency,CP265,inactive
same,Potency,CP297,inactive
same,Potency,CP335,inactive
same,Potency,DFO2036,inactive
same,Potency,GB4,inactive
same,Potency,PAD,inactive
same,Potency,PC15,inactive
same,Potency,PC26,inactive
same,Potency,SC27B,inactive
same,Potency,TAB109,inactive
Cc1cncc(C(=O)O)[n+]1[O-],Potency,[1],inactive
same,Potency,CP260,inactive
same,Potency,CP291,inactive
same,Potency,CP297,inactive
same,Potency,CP335,inactive
same,Potency,GB4,inactive
same,Potency,PAD,inactive
same,Potency,PC15,inactive
same,Potency,PC26,inactive
same,Potency,SC27B,inactive
C=C1N[C@]2(C(=O)COC(C)=O)[C@@H](C[C@H]3[C@@H]4CCC5=CC(=O)C=C[C@]5(C)[C@H]4[C@@H](O)C[C@@]32C)O1,"activity, negative = inhibition",[2]; parasite line B,-29.8%
same,Potency,CP256,inactive
same,Potency,CP265,inactive
same,Potency,CP297,inactive
same,Potency,GB4,inactive
same,Potency,PAD,inactive
same,Potency,PC15,inactive
same,Potency,TAB109,inactive
C=C1CCC(O)C/C1=C/C=C1\CCC[C@]2(C)[C@@H]([C@H](C)/C=C/[C@H](C)C(C)C)CC[C@@H]12 (some centres not stated),Potency,AA1029,inactive
same,Potency,CP238,inactive
same,Potency,CP260,inactive
same,Potency,CP291,inactive
same,Potency,CP297,inactive
same,Potency,CP335,inactive
same,Potency,PC26,inactive
CCC(=O)OC1C(N(C)C)CC(C)O[C@H]1O[C@H]1[C@H](C)[C@@H](O[C@H]2CC(OC)[C@@H](O)C(C)O2)[C@H](C)C(=O)O[C@@H](CC)[C@](C)(O)[C@@H](O)[C@H](C)C(=O)[C@@H](C)C[C@]1(C)O (some centres not stated),Potency,[1],inactive
same,Potency,AS120,inactive
same,Potency,ATS189,inactive
same,Potency,CP238,inactive
same,Potency,CP260,inactive
same,Potency,CP291,inactive
same,Potency,PAD,inactive
same,Potency,PC15,inactive
same,Potency,SC27B,inactive
C=C1CC[C@H](O)C/C1=C/C=C1\CCC[C@]2(C)[C@@H]([C@H](C)CCCC(C)(C)O)CC[C@@H]12,Potency,[2]; parasite line B,11.2 µM (active)
same,Potency,AA1029,12.6 µM (active)
same,Potency,AS120,10 µM (active)
same,Potency,CP291,inactive
same,Potency,CP297,13.5 µM (active)
C=CCN1CC(C(=O)N(CCCN(C)C)C(=O)NCC)CC2c3cccc4[nH]cc(c34)CC21 (configuration not stated),Potency,[1],inactive
same,"activity, negative = inhibition",[2]; parasite line B,-28.9%
same,Potency,CP185,inactive
same,Potency,CP238,inactive
same,Potency,CP265,inactive
same,Potency,CP297,inactive
same,Potency,DFO2036,inactive
same,Potency,GB4,15.1 µM (active)
same,Potency,PC26,inactive
O=C(O)C[CH2][Ge](=[O])[O][Ge](=[O])[CH2]CC(=O)O,Potency,[1],inactive
same,"activity, negative = inhibition",[2]; parasite line A,10.2%
same,Potency,AA1029,inactive
same,Potency,AS120,inactive
same,Potency,ATS189,inactive
same,Potency,CP185,inactive
same,Potency,CP238,inactive
same,Potency,CP256,inactive
same,Potency,CP260,inactive
same,Potency,CP265,inactive
same,Potency,CP291,inactive
same,Potency,CP297,inactive
same,Potency,CP335,inactive
same,Potency,DFO2036,inactive
same,Potency,GB4,inactive
same,Potency,PAD,inactive
same,Potency,PC15,inactive
same,Potency,PC26,inactive
same,Potency,SC27B,inactive
same,Potency,TAB109,inactive
CCN(CC)CCOCCOC(=O)C(CC)(CC)c1ccccc1 (tested in a mixture with another compound),Potency,[1],inactive
same,Potency,CP256,5.62 µM (active)
same,Potency,CP265,1.12 µM (active)
same,Potency,GB4,8.49 µM (active)
same,Potency,PAD,inactive
same,Potency,TAB109,inactive
C=C1CC[C@H](O)C/C1=C/C=C1\CCC[C@]2(C)[C@@H]([C@H](C)CC[C@@H](O)C(C)(C)O)CC[C@@H]12,Potency,AS120,10 µM (active)
same,Potency,PC26,15.1 µM (active)
same,Potency,SC27B,11.2 µM (active)
CC1=C[C@@H](O)CC(C)(C)[C@@H]1/C=C/C(C)=C/C=C/C(C)=C/C=C/C=C(C)/C=C/C=C(C)/C=C/C1=C(C)C[C@H](O)CC1(C)C,"activity, negative = inhibition",[2]; parasite line A,-23.3%
same,Potency,ATS189,inactive
same,Potency,CP185,inactive
same,Potency,CP238,inactive
same,Potency,CP256,inactive
same,Potency,CP291,inactive
same,Potency,DFO2036,inactive
same,Potency,TAB109,inactive
COc1ccc(CC(C)NCC(O)c2ccc(O)c(NC=O)c2)cc1 (configuration not stated),Potency,[1],inactive
Oc1cc2cc(CCN3CCN(c4nsc5ccccc45)CC3)c(Cl)cc2[nH]1,"activity, negative = inhibition",[2]; parasite line B,-29.2%
same,Potency,AA1029,inactive
same,Potency,ATS189,inactive
same,Potency,CP185,inactive
same,Potency,CP238,inactive
same,Potency,CP256,inactive
same,Potency,CP265,inactive
same,Potency,CP297,inactive
same,Potency,DFO2036,inactive
same,Potency,SC27B,inactive
